According to ChEMBL document CHEMBL3988442, “University of Dundee, Small-Polar-MMV Screening Library” (2021):
For some assays here: Potency and affinity values are given separately.

Key:
Parameters in all cases: scale not given: direction of the effect not stated beside the values
[1] = target: Protein translocase subunit SecA (Escherichia coli (strain K12)) (UniProt P10408); assay: Assay to Identify E. coli SecA ATPase Inhibitors; type: functional; settings: 30 µM
[2] = target: T1, Ubiquitin-activating enzyme e1, putative (Leishmania donovani (strain BPK282A1)) (UniProt E9BSI1); assay: Leishmania donovani Ubiquitin Activating Enzyme (LdE1); type: functional; settings: 30 µM
T1 sequence (whole entry): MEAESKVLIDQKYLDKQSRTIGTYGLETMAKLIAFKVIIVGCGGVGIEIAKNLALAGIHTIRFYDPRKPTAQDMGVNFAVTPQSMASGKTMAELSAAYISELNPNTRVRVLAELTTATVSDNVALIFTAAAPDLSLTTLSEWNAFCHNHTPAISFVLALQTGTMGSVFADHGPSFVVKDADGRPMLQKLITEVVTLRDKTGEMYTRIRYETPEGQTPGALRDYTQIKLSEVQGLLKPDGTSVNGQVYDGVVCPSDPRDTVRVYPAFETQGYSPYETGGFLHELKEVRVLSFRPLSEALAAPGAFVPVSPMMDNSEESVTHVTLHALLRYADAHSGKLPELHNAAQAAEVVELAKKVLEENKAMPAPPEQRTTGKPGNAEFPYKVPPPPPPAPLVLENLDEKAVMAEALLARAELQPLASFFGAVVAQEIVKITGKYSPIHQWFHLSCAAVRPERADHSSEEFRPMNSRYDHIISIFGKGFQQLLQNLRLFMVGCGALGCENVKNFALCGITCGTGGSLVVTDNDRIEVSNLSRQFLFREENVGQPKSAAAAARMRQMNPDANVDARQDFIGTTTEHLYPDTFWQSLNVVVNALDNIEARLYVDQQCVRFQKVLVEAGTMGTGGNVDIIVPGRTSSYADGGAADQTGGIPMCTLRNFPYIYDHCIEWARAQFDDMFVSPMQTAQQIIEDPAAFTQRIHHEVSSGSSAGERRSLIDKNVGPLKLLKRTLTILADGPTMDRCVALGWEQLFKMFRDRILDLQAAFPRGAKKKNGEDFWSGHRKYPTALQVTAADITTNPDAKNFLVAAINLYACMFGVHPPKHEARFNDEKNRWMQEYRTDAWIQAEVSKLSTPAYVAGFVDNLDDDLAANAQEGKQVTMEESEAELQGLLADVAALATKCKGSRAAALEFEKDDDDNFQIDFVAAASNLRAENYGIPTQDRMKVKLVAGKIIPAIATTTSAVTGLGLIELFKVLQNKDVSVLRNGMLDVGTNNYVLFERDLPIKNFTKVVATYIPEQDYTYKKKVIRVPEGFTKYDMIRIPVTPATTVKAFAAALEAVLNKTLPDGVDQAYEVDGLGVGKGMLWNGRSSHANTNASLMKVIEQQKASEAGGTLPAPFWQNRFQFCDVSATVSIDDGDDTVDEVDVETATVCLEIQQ

[3] = target: AMP-activated protein kinase, AMPK (Homo sapiens) (UniProt P54646+O43741+P54619+Q9UGJ0+Q9Y478+Q13131+Q9UGI9); assay: AMP-dependent Kinase enzyme assay. An in vitro enzyme assay that detects ADP turnover that is directly proportional to AMPK activity. This uses naive AMPK that is activated during the assay with MK-8722; type: functional; settings: 30 µM
[4] = target: Sialic acid-binding Ig-like lectin 9 (Homo sapiens) (UniProt Q9Y336); assay: Hs-Siglec9 ALPHAscreen SOP 20170721; settings: 10 µM
Sequence of Sialic acid-binding Ig-like lectin 9 (Homo sapiens) (Q9Y336 whole entry): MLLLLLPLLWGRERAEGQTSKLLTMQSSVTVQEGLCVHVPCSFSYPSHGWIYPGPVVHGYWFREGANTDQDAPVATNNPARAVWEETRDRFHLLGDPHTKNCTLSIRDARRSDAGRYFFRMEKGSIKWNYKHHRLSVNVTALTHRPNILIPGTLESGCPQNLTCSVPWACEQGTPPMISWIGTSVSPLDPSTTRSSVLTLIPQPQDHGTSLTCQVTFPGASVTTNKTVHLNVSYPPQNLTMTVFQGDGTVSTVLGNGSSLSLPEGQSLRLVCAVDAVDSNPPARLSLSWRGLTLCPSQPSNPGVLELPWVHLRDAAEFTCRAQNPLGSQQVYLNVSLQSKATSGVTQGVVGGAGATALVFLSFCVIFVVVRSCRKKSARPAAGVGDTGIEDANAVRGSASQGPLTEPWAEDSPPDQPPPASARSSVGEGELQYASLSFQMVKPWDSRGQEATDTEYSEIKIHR

Trypanosoma cruzi = assay: Trypanosoma cruzi phosphomannomutase and mannose-1-phosphate guanylyltransferase assay; type: functional; settings: 10 µM
[5] = target: T2, Arginase-2, mitochondrial (Homo sapiens) (UniProt P78540); assay: in vitro enzyme assay to detect the production of urea directly proportional to the activity of Arginase II; type: functional; settings: 33.3 µM; also: in the data most compounds retested in dose-response had high values
T2 sequence (whole entry): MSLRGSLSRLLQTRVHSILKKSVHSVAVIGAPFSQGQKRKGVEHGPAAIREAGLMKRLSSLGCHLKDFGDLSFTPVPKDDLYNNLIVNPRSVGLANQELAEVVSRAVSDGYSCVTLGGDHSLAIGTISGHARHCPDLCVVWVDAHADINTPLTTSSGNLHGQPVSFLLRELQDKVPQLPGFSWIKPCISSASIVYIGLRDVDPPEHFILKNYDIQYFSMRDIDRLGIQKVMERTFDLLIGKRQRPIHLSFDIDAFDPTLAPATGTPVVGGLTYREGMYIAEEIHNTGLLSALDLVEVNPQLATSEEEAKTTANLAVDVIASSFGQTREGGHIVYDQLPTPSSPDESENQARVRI

[6] = target: T3, Proteasome subunit beta (Trypanosoma cruzi) (UniProt O96673); assay: Trypanosoma cruzi proteasome chymotrypsin-like activity (TcProtChymo) assay.; also: in the data most compounds retested in dose-response had high values; type: functional; settings: 9.37 µM
T3 sequence (whole entry): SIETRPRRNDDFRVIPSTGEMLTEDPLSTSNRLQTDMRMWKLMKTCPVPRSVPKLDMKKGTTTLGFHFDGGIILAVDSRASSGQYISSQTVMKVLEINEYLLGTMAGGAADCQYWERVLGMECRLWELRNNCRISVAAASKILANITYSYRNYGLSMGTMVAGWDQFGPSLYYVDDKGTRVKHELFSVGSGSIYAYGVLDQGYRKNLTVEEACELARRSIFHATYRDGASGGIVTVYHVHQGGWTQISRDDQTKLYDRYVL

Homo sapiens = organism: Homo sapiens; assay: To identify inhibition of the IFN signalling (Jak-Stat) pathway via expression of an eGFP reporter gene under the control of an IFN-stimulated response element (ISRE) containing MxA promoter.; type: functional; settings: 30 µM
[7] = target: T4, Tyrosyl-tRNA synthetase, putative (Trypanosoma cruzi (strain CL Brener)) (UniProt Q4DSP6); assay: Trypanosoma cruzi tyrosyl tRNA synthetase (TcYRS) _High Tyrosine SOP; type: functional; settings: 30 µM; also: in the data most compounds retested in dose-response had high values
T4 sequence (whole entry): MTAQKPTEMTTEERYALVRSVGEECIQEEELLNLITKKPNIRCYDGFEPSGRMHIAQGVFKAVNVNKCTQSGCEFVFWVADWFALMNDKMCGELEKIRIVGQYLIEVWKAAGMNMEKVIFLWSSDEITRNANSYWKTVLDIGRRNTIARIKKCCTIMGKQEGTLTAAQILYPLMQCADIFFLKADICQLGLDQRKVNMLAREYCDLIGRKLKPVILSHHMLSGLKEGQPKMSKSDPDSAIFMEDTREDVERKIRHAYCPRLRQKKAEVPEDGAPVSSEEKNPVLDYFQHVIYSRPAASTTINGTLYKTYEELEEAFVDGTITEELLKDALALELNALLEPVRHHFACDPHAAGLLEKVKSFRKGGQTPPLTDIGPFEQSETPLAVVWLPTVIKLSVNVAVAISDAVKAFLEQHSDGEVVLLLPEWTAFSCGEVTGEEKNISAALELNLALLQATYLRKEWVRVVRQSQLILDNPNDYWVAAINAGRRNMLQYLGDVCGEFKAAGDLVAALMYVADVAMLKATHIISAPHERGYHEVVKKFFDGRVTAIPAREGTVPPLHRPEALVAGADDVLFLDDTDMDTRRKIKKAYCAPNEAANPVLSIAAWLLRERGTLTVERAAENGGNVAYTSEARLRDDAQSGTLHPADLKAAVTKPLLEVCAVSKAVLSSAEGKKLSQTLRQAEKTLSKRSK

[8] = target: T4, Tyrosyl-tRNA synthetase, putative (Trypanosoma cruzi (strain CL Brener)); assay: Trypanosoma cruzi tyrosyl tRNA synthetase (TcYRS) SOP; type: functional; settings: 30 µM
[9] = target: Chromo domain-containing protein 1 (Saccharomyces cerevisiae (strain ATCC 204508 / S288c) (Baker's yeast)) (UniProt P32657); assay: ScCHD-1 Enzyme Inhibition Assay; type: functional; settings: 30 µM; also: in the data most compounds retested in dose-response had high values
Sequence of Chromo domain-containing protein 1 (Saccharomyces cerevisiae (strain ATCC 204508 / S288c) (Baker's yeast)) (P32657 whole entry, the tested form may be a part): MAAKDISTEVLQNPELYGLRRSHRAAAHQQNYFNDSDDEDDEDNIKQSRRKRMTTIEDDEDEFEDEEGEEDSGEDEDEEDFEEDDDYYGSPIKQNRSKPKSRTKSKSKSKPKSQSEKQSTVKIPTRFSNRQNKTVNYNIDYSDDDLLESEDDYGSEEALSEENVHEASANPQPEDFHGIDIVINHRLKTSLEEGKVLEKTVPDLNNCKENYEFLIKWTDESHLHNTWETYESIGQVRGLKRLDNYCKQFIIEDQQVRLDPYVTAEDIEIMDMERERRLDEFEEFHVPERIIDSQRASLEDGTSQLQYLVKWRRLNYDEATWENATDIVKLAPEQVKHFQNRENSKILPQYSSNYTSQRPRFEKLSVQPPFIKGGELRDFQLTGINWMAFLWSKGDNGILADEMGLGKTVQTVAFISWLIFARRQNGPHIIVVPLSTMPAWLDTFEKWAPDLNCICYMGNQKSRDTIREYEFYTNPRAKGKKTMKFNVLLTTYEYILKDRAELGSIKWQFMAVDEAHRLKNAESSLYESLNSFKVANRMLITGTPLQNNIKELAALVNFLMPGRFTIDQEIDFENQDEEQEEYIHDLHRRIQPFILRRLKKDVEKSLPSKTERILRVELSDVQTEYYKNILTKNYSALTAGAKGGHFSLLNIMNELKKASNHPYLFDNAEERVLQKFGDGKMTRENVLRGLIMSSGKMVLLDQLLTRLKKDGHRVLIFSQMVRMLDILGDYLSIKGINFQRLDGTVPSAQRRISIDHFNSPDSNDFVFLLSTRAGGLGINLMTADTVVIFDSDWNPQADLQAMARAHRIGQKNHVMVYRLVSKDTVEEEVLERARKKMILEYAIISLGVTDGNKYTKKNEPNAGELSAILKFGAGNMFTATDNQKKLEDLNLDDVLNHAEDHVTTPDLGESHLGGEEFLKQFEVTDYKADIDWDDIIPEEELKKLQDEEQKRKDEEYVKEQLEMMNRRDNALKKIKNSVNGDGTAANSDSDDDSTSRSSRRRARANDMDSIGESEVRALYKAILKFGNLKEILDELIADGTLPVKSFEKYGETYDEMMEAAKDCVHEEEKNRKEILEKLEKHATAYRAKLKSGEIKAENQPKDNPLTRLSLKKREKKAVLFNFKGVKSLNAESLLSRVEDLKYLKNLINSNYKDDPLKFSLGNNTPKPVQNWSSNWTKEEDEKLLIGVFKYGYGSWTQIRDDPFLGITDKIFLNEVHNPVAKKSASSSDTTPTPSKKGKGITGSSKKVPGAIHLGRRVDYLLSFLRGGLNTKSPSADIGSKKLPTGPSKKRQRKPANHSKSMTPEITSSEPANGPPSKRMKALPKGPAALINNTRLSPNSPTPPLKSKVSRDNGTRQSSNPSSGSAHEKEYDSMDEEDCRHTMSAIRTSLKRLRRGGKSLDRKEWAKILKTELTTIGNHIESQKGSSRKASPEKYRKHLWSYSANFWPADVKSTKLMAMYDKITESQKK

Sequence of Protein translocase subunit SecA (Escherichia coli (strain K12)) (P10408 whole entry): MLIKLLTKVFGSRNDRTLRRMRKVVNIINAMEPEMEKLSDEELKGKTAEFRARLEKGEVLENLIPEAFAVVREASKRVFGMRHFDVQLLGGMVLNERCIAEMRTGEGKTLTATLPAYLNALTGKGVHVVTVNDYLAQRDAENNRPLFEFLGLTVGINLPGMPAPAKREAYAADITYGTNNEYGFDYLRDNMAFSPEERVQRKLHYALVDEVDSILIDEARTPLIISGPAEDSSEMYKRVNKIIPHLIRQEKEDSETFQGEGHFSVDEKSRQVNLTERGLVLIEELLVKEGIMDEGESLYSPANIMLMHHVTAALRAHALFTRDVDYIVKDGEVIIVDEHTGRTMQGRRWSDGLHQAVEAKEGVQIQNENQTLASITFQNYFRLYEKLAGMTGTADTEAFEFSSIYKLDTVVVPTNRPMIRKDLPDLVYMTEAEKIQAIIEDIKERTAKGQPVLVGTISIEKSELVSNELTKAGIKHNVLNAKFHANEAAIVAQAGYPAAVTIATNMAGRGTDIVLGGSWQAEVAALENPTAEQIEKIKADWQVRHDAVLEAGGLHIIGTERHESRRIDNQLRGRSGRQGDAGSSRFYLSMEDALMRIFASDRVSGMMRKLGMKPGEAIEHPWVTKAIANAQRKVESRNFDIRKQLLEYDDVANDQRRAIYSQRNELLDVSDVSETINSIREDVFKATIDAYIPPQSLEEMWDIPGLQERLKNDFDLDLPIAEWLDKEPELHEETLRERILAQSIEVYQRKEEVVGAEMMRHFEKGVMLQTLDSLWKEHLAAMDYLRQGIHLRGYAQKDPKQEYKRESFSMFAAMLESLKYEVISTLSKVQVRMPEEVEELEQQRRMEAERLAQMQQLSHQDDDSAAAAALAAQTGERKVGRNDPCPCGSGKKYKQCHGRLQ

SMILES | Percent Effect [1] [%] | Percent Effect [2] [%] | Percent Effect [3] [%] | Percent Effect [4] [%] | Percent Effect (Trypanosoma cruzi) [%] | Percent Effect [5] [%] | Percent Effect [6] [%] | Percent Effect (Homo sapiens) [%] | Percent Effect [7] [%] | Percent Effect [8] [%] | Percent Effect [9] [%]
CCN(CC)C(=O)c1nnc2ccc(N3CCOCC3)cc2n1 | -7.46 | 9.33 | -17.9 | 3.43 | 7.27 | -7.57 | 14.1 | 11.4 | 3.17 | 12.8 | -14.1
CN(Cc1ccsc1)C(=O)Nc1ccc(S(C)(=O)=O)nc1 | -2.7 | 22.8 | -11.6 | -5.34 | 4.63 | -3.04 | 10.6 | 5.01 | 9.36 | 24.1 | -6.57
Cc1cc(C(=O)N2CCCCC2C)ccc1NCCCO (configuration not stated) | -2.03 | -2.6 | 3.91 | 5.61 | -3 | 0.712 | 4.73 | -4.27 | 3.88 | 7.32 | -0.238
N#Cc1cc(NC(=O)C2CC=CC2)ccc1N1CCC(O)CC1 | -3.63 | 2.7 | -2.38 | 4.36 | -0.193 | 1.91 | 7.41 | 0.178 | 2.65 | 7.32 | -2.26
O=S(=O)(C1CC1)N1CCOCC2(CCN(c3ccccn3)C2)C1 (configuration not stated) | -6.13 | 1.33 | 15.1 | -7.58 | -5.7 | -6.51 | 7.21 | 3.01 | -6.35 | -5.13 | -5.08
CC(C)c1nc(C2CCCN2Cc2ccccc2C#N)no1 (configuration not stated) | -1.53 | -13 | -3.89 | 11.4 | 5.24 | 1.07 | -4.22 | 5.77 | 5.83 | 12.2 | 73.9
COC(=O)c1cccc(NC(=O)CN2CCN(S(C)(=O)=O)CC2)c1 | -1.95 | 16.2 | 0.0395 | 18.7 | 2.64 | 25.6 | 15.4 | 0.655 | 4.3 | 16.1 | -4.76
Cc1occc1C(=O)N1CCC2(CC1)CC(c1cccnc1)C(=O)N2C (configuration not stated) | -1.69 | 10.7 | -2.33 | 5.45 | -1.74 | -19.9 | 5.64 | -9.07 | 2.08 | 12.5 | -5.44
O=C(O)[C@@H]1CN(C(=O)c2cc(C3CC3)n[nH]2)C[C@H]1c1cccc(F)c1 | -3.18 | 16.4 | -3.35 | 7.52 | 2.98 | -7.58 | 14.5 | -4.38 | 3.12 | 21 | -6.55
CC(C)c1n[nH]c(C(=O)Nc2ccnn2C(C)C)c1Br | -9.82 | 12.7 | -6.58 | 19.3 | 8.4 | -6.84 | 9.42 | 39.4 | 7.39 | 13.9 | -9.92
Cn1cnc2c1CCN(Cc1noc(-c3ccccc3)n1)C2 | -4.07 | 15.8 | -9.94 | 14.2 | 3.08 | -2.52 | 1.27 | -13.4 | 6.4 | 11.1 | 0.774
C1CCCN(c2nc(C3CC3)ns2)CC1 | -7.97 | -5.48 | -19.9 | 6.34 | -4.31 | -2.27 | 12.2 | 30.1 | -4.3 | -10 | -3.08
Cc1csc([C@@H]2C[C@@H]3CCN(C(=O)c4cc(C)on4)C[C@H]3O2)n1 | -3.41 | 20.8 | -1.54 | -4.81 | 4.04 | 5.81 | 11.7 | 12.7 | 4.23 | 16.7 | -9.47
CN(Cc1ccc(F)cc1)C(=O)NCC1(N2CCOCC2)CCSC1 (configuration not stated) | 2.92 | 16.2 | -0.11 | 22.3 | 2.12 | 1.43 | 15.9 | 14.5 | 3.7 | 17.1 | -8.64
CN(CCNC(=O)N1CCN(Cc2ccon2)CC1)c1ccccc1 | -4.87 | 5.33 | -2.4 | 0.269 | -5.75 | 2.6 | 12.2 | -1.26 | 3.83 | 3.7 | -4.99
CN1CCc2c(C#N)c(NCc3ccco3)n3cnnc3c2C1 | -7.61 | 15.8 | 0.706 | 6.25 | 1.07 | 0 | 14.5 | -6.85 | 4.25 | 15.6 | -17.9
COc1c(CNCc2ccnc(N3CCCC3)c2)c(C)nn1C | -5.03 | 3.8 | -1.28 | 2.4 | 0.103 | -0.215 | -4.12 | 7.98 | 7.29 | 15.2 | -7.79
CCn1ccnc1CN1CCN(CCOc2cccc(C#N)c2)CC1 | -4.35 | 21.1 | -6.98 | -4.93 | 5.64 | -0.383 | 11.9 | 4.93 | 8.33 | 19.5 | -13
COCCNC(=O)[C@H]1C[C@@H]2CCN(Cc3ccoc3)C[C@H]2O1 | -1.42 | 8.11 | 5.25 | -7.78 | -8.7 | 7.96 | 23.2 | 2.97 | 0 | 7.69 | -1.51
CS(=O)(=O)NCCNC(=O)C1(c2cccc(Cl)c2)CC1 | -0.857 | 9.72 | -4.76 | 1.31 | 1.07 | 20.8 | 10.9 | -17.9 | 3.16 | 7.69 | -4.91
Cc1cc(C(N)=O)ccc1NC(=O)c1nc(N2CCCC2)ncc1Cl | 0.24 | 0 | -4.73 | -1.27 | -8.4 | 6.67 | 11.1 | 1.42 | 5.94 | 3.66 | 2.96
Cn1c(C(F)(F)F)nn(CCNC(=O)CSCc2ccccc2)c1=O | -3.49 | 8.22 | 2.99 | 4.38 | 4.7 | 5 | 4.79 | 14.2 | 4.3 | 15 | -4.6
